The campaign covered roughly 310,000 compounds. About 1,400 (0.45%) were called active.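 The calls were made as follows: active = B-score, a plate-corrected calcium signal, over three deviations above library mean, with baseline fluorescence within five deviations of library mean; inactive = the rest.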 For the sample, actives were picked, then their nearest neighbours and some compounds at random.

The target of the assay is Regulator of G-protein signaling 4 (Homo sapiens) (UniProt P49798). Briefly: RGS4 inhibitors, primary screen, cell-based, HEK293 M3R inducible RGS4, calcium flux (AID 463165).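 Also: RGS4 expression induced by doxycycline in cells with stable M3 receptor.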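 As to B-score: B-score is computed from the integrated fluorescence ratio over baseline after carbachol; higher B-score means a larger calcium signal and so more RGS4 inhibition.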 To be noted: Fluo-4 calcium flux, at 10 µM; B-score: hits give high values unless noted; outcome: triggered by carbachol at its EC20 unless noted.
Regulator of G-protein signaling 4 (Homo sapiens), sequence (P49798 whole entry, looked up): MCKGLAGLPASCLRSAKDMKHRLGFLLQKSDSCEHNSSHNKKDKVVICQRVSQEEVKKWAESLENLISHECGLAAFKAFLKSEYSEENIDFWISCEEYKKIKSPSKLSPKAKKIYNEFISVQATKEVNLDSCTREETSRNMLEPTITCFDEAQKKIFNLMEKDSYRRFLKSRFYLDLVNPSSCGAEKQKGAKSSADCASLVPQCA
With `O=C1NC(=O)N(c2ccc(F)cc2)C(=O)/C1=C/c1ccc2c(c1)CCCN2Cc1ccccc1`, the outcome is “inactive [setting not given]”.

On to `O=C1NC(=O)N(Cc2ccco2)C(=O)/C1=C\c1ccc(-c2ccc(F)cc2)o1`, for which the B-score was 15.5 (active). For `COC(=O)C1=C(c2ccccc2)C[C@@H]2CC[C@H]1N2C(=O)NCc1ccco1`, the outcome was inactive. Same read-out and setting: as for `CC(C)(C)c1ccc(OC(=O)N2CCCCC2)cc1`, the entry is “inactive”; as for `COC(=O)CN1C(=O)C2(C(C(=O)OC)=C(N)Oc3ccccc32)C2=C1CC(C)(C)CC2=O` (stereo not given), “inactive”. Turning to `O=C1N=c2ccccc2=C/C1=C\c1c(O)[nH]c(=S)[nH]c1=O`, the outcome was “inactive [setting not given]”.

For `O=C1NC(=O)N(Cc2ccco2)C(=O)/C1=C\c1cccn1CCOc1ccccc1`, the outcome was “inactive [setting not given]”.

For the compound `C=CC12CN(C)[C@@H]3C4CO[C@H](C[C@H]41)[C@]1(C(=O)Nc4ccccc41)[C@@H]32` (stereo not given in full), the outcome was inactive. Same read-out and setting: as for `Cc1cccc(N2C(=O)NC(=O)/C(=C\c3cnn(-c4ccccc4)c3)C2=O)c1`, the entry is “inactive [setting not given]”; as for `O=c1[nH]c(=O)n(Cc2ccccc2)c(O)c1/C=N/Nc1c(F)c(F)c(F)c(F)c1F`, “inactive [setting not given]”. As for `O=c1[nH]c(O)c(C=Nc2cc(F)cc(F)c2)c(=O)[nH]1`, the outcome is “inactive [setting not given]”.

With `O=C(N/N=C/c1c(O)n(Cc2ccccc2)c(=O)[nH]c1=O)c1ccccc1`, the B-score was 5.25 (active). Regarding `O=C1NC(=O)N(c2ccccc2)C(=O)/C1=C/c1ccc([N+](=O)[O-])s1`, the B-score is 4.87 (active). Turning to `CC1CCC(N(C)C2CCN(C)CC2)CC1` (stereo not given), the result was inactive. Still for that read-out and setting: to `CN(C)CC1Oc2ccccc2OC1(O)c1ccccc1` (stereo not given) belongs “inactive”. Take `Cc1cc(/C=C2/C(=O)NC(=O)N(Cc3ccco3)C2=O)c(C)n1-c1ccc(C(=O)O)cc1`: the outcome is “inactive [setting not given]”. `Cc1ccc2c(c1)=C/C(=C\c1c(O)[nH]c(=O)[nH]c1=O)C(=O)N=2`: the B-score is 5.31 (active). Take `O=C(N/N=C/c1c(O)n(C2CC2)c(=S)[nH]c1=O)c1ccccc1`: the outcome is “inactive [setting not given]”. The same measure, in the same setting: to `CC(C)c1ccc(OCC(=O)N2CCCN(C)CC2)cc1` belongs “inactive”; to `O=C(CCNS(=O)(=O)c1ccccc1)Nc1ccc(Cl)cc1C(=O)c1ccccc1`, “inactive”.

Values taken from PubChem BioAssay AID463165 (Johns Hopkins Ion Channel Center, 2010).
